Screens deposited in PubChem BioAssay by National Center for Advancing Translational Sciences (NCATS).
The list is not random: actives were taken first. Their share in the collection is about 2.5%.
Cruzain inh noDet: cruzain (T. cruzi) inhibition without detergent; purified cruzain, Z-FR-AMC fluorescence, no detergent; Potency, µM, without a hit: max response, negative = inhibition, actives largely listed as inhibitors; hit rate 2.3% among 200,000;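 note: plate controls were enzyme without inhibitor for no effect and buffer without enzyme for full effect; nearly all actives have a fitted effect of over 40% in size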
Target sequence (P25779 123-467 limits assumed): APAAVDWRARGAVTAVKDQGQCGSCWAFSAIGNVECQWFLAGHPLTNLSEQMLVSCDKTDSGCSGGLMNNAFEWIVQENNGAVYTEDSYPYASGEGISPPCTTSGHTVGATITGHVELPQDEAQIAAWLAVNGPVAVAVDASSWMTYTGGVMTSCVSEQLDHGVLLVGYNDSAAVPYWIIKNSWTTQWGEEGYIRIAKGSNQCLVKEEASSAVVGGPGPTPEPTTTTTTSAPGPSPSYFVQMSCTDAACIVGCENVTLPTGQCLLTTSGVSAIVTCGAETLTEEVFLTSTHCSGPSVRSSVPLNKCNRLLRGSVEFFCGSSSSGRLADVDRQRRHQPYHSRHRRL
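Detergent-free condition (0.00005% Triton X-100) in acetate buffer pH 5.5 with DTT. 1.5 nM enzyme and compound were pre-mixed 15 min, then 2 uM Z-FR-AMC substrate added; reaction progress from fluorescence change between first and third reads (60 s).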
Cruzain inh Det: inhibitors of Trypanosoma cruzi cruzain with detergent. purified cruzain, Z-FR-AMC fluorescence, 0.01% Triton. Potency, µM, inactives show max response, negative = inhibition, actives largely listed as inhibitors. hit rate 0.43% among 200,000. AID 1478;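 note: plate controls were neutral wells for no effect and buffer without enzyme for full effect; nearly all actives have a fitted effect of over 40% in size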
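Cruzain (1.5 nM) preincubated 15 min at RT with compound in 100 mM sodium acetate pH 5.5, 5 mM DTT, 0.01% Triton X-100. Reaction started with 2 uM Z-FR-AMC; AMC fluorescence (ex 360/em 450 nm) change over 60 s gave rate.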
* = called active by the depositor. Calls come from the whole dose curve; as a rule, active = well fitted curve in the direction sought with a large enough effect; inconclusive = small, poorly fitted or top-dose-only effect, or another doubt; inactive = no such curve, though single readings can be large; an effect the other way counts as inactive or inconclusive. Potency is the fitted concentration of half-maximal effect.

Cc1ccccc1CN1C(=O)c2ccccc2S(=O)c2ccc(C(=O)NC3CCC(C)CC3)cc21 (stereo not given) was read as Cruzain inh noDet 7.6% and Cruzain inh Det 0.6%.
Screening COc1cc2nc(NC(=O)c3ccc(S(=O)(=O)N4CCOCC4)cc3)sc2cc1OC returned Cruzain inh noDet inconclusive and Cruzain inh Det -1.4%.
CCN(CC)CC(=O)Nc1nc(-c2ccc(Cl)cc2)cs1 was read as Cruzain inh noDet -9.8% and Cruzain inh Det -6.1%.
Cc1ccc2nc(SCC(=O)Nc3ccc(F)c([N+](=O)[O-])c3)[nH]c2c1 was read as Cruzain inh noDet inconclusive and Cruzain inh Det 14.1µM*.
`CCOC(=O)c1[nH]c2ccccc2c1NC(=O)c1ccccc1OC` gave Cruzain inh noDet 3.6% and Cruzain inh Det -8.3%.
Screening CCN1CCN(c2oc(-c3ccc(COc4ccc(C)cc4)o3)nc2C#N)CC1 returned Cruzain inh noDet 5.6% and Cruzain inh Det -7.4%.
COc1ccc(CCNC(=O)CCCn2c(=O)c3ccccc3n(CC(=O)Nc3c(C)cc(C)cc3C)c2=O)cc1OC was read as Cruzain inh noDet 15.3% and Cruzain inh Det -0.4%.
Cc1csc(NC(=O)/C=C/c2ccc3c(c2)OCO3)n1 was read as Cruzain inh noDet -13.8% and Cruzain inh Det -9.0%.
Cc1cccc(Cn2c(SCc3ccc(C(=O)NCc4ccccc4F)cc3)nc3ccncc32)c1 was read as Cruzain inh noDet -24.5% and Cruzain inh Det -12.5%.
COc1ccc(CNC(=O)CN(c2ccc(C(C)C)cc2)S(=O)(=O)c2c(C)nn(C)c2C)cc1 was read as Cruzain inh noDet -7.4% and Cruzain inh Det -2.4%.
Nc1ccc2c(c1)N1CCN=C1S2 was read as Cruzain inh noDet 9.9% and Cruzain inh Det -7.8%.
CCOc1ccc2c(c1)c1nnc(SCC(=O)N3CCCCC3C)nc1n2C (stereo not given) was read as Cruzain inh noDet inconclusive and Cruzain inh Det -0.2%.
For CCCCCCC(=O)Nc1nc(C)c(-c2csc(Nc3ccccc3OC)n2)s1 the results were Cruzain inh noDet 10µM* and Cruzain inh Det 3.9%.
`CCC/C=C(\CCC)C(NC(=O)Oc1ccc(F)cc1)c1ccc(C(=O)OC)cc1` (stereo not given) gave Cruzain inh noDet 1.8% and Cruzain inh Det 2.9%.
For COc1ccc(-c2cn(/N=C/c3ccc(Cl)cc3Cl)c(N)n2)cc1 the results were Cruzain inh noDet 7.94µM* and Cruzain inh Det -21.4%.
`CCN(CC)c1ccc(NC(=O)/C=C\c2ccccc2Cl)cc1` gave Cruzain inh noDet 25.1µM* and Cruzain inh Det -9.7%.
`Cn1c2ccccc2c2cnn(CC(=O)N3CCN(c4cccc(C(F)(F)F)c4)CC3)c(=O)c21` gave Cruzain inh noDet -0.7% and Cruzain inh Det -4.8%.
For CCOc1ccc(N2CC(c3nc4ccccc4n3Cc3cccc(Cl)c3)CC2=O)cc1 (stereo not given) the results were Cruzain inh noDet 8.3% and Cruzain inh Det -7.0%.
Screening Cc1ccc(NC(=O)C2CCN(c3nc4ccccc4nc3C(F)(F)F)CC2)cc1F returned Cruzain inh noDet -2.4% and Cruzain inh Det -0.1%.
`CCNc1oc(-c2ccc(OC)cc2)nc1S(=O)(=O)c1ccc(Br)cc1` gave Cruzain inh noDet -0.7% and Cruzain inh Det -3.4%.
CCC(C)NC(=O)c1ccc2nc(Cc3ccccc3)oc2c1 (stereo not given) was read as Cruzain inh noDet -4.8% and Cruzain inh Det -1.6%.
`N#Cc1c[nH]n2c(NC3CCCC3)c(-c3cccc(Br)c3)nc12` gave Cruzain inh noDet inconclusive and Cruzain inh Det -7.4%.
Screening C/C(=N\NC(N)=S)c1ccc(Cl)s1 returned Cruzain inh noDet 0.251µM* and Cruzain inh Det 0.562µM*.
For Cc1cc(Br)ccc1NC(=O)c1cc2c(s1)-c1ccccc1SC2 the results were Cruzain inh noDet 7.94µM* and Cruzain inh Det -7.4%.
`COc1ccc(C(=O)COc2ccc(NC(C)=O)cc2)cc1` gave Cruzain inh noDet -25.2% and Cruzain inh Det -3.1%.
Screening COc1ccc(Cn2c(SCc3ccccc3C)nc3cc(OC)c(OC)cc3c2=N)cc1 returned Cruzain inh noDet inconclusive and Cruzain inh Det 15.8µM*.
For Cc1cc(C)c(NC(=O)CSc2nc(C)cc(C)c2C#N)c(C)c1 the results were Cruzain inh noDet -13.0% and Cruzain inh Det 1.1%.
Screening CCn1c(SCC(=O)Nc2c(C)cccc2C)nnc1-c1nonc1NC(C)=O returned Cruzain inh noDet -10.3% and Cruzain inh Det -2.6%.
CS(=O)(=O)N1CCC2(CC1)CN(c1ccccn1)C2 was read as Cruzain inh noDet 1.6% and Cruzain inh Det -1.1%.
`Cc1cc(C)n2nc(CC(=O)NCc3ccccc3Cl)nc2n1` gave Cruzain inh noDet 7.9% and Cruzain inh Det 15.8µM*.
